Screens as filed in PubChem.
This is a sample that favours compounds with a hit; in the whole collection about 2.9% have one here.
RAM inhibit: inhibitors of the yeast RAM network, primary screen, dse1pr::URA3 reporter, 5-FOA selection; S. cerevisiae dse1pr::URA3 reporter, 5-FOA growth OD615, 2 d; analog-sensitive cbk1-as2 kinase mutant strain; 190,000 tested, 1.8% active; inhibition, % at 50 µM;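 active means inhibition above a set limit, 3 SD over mean compound inhibition, cut at about 8.4% in these data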;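 further: 0% = DMSO-only wells with no growth and 100% = 10 µM 1-NA-PP1 full growth; inhibition rescues growth on 5-FOA so higher OD means more RAM inhibition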
PG9 binder: binders of HIV-1 gp120 antibody PG9, primary screen, biochemical, TR-FRET. TR-FRET gp120-PG9 antibody binding. inhibition, % at 6.7 µM. 360,000 tested, 0.43% active. AID 624416, 2012; in the data active means inhibition above about 8.5%
SKN-1 inh: suppressors of acrylamide-induced Pgst-4::GFP reporter in worms, primary screen, SKN-1 inhibitor project, whole organism, uHTS, GFP/RFP fluorescence ratio, strain VP596; C. elegans VP596 Pgst-4::GFP/RFP ratio, 24 h; inhibition, % at 21.8 µM; 360,000 tested, 0.49% active; AID 624304, 2012;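 active means interference check ratio from 0.5 to 1.5 plus GFP to RFP signal ratio inhibition reaching or exceeding a fixed threshold, cut at about 30% in these data, passing the limit was not always enough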
EP2 antag: human EP2 receptor antagonists, primary screen, TR-FRET cAMP, C6 glioma cells; 260,000 tested, 0.52% active; AID 1422, 2008; Prostaglandin E2 receptor EP2 subtype (Homo sapiens), P43116; inhibition, % at 25 µM; C6 glioma cells expressing human EP2; cells stimulated with saturating PGE2;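 active means percent inhibition above 40 after rounding to a whole number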;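 further: rat C6 glioma host cells with rolipram phosphodiesterase inhibitor present; the protocol text gives 20 µM as final concentration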
Target sequence (P43116 whole entry, looked up): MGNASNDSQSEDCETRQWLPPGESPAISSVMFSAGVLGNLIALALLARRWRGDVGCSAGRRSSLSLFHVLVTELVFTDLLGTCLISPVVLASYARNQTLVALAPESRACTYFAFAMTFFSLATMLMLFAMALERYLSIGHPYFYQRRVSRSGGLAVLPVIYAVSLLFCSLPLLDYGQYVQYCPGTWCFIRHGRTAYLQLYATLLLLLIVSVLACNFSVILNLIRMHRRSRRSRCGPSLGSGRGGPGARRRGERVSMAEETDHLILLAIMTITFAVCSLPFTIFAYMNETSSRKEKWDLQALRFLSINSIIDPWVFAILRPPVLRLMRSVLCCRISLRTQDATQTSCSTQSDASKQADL
EP2 mod: EP2 receptor modulators, cAMP readout, primary screen, cell-based, HTRF cAMP, PGE2 stimulation; EP2-expressing cells, cAMP HTRF FRET, PGE2 co-stimulation; Prostaglandin E2 receptor EP2 subtype (Homo sapiens), P43116; 260,000 tested, 0.83% active; AID 940, 2007; induction, % at 25 µM;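 active means compounds whose cAMP rise, as percent of the full-agonist control response, exceeds 60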;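 further: rat C6 glioma line stably carrying human EP2 under a CMV promoter; the protocol text gives 20 µM as final concentration; 100% = response of wells given 1 µM PGE2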
Rev-erbA mod: modulators of Rev-erb alpha DNA binding, primary screen, biochemical, FITC-DNA, fluorescence polarization, uHTS | activity, % at 10 µM | Nuclear receptor subfamily 1 group D member 1 (Homo sapiens), P20393 | Rev-erbα–FITC-DNA binding, 90 min | 370,000 tested, 0.79% active;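 active means activity above about 14%, limit read from the data; passing the limit was not always enough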;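 further: 0% = DMSO wells with 35 nM protein and 100% = DMSO wells with 750 nM protein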
NR1D1 mod conf: modulators of Rev-erb alpha DNA binding, confirmation, biochemical, FITC-DNA, fluorescence polarization, single point. 3,000 tested, 61% active. AID 1259319, 2017. activation, % at 25 µM. 90 min. shares compounds with Rev-erbA mod;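 active means activation at or above a set limit, or at least 3 SD above the negative control mean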;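 further: 0% = 35 nM protein with DMSO and 100% = 750 nM protein high control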
RORg counter: modulation of RORgamma DNA binding, dose response, counter-screen for Rev-erb alpha modulator project, biochemical, fluorescence polarization, FITC-DNA | AID 1259320, 2017 | purified RORgamma protein-FITC-DNA binding | shares compounds with Rev-erbA mod | 910 tested, 8% active | IC50, µM;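 active means Compounds whose fitted half-maximal concentration for disrupting protein-DNA binding is below 10 micromolar; the record names Rev-erb in its text, so the target is in doubt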
Active calls of the source: *; i = inactive; x = not tested or not shown.

SMILES	RAM inhibit	PG9 binder	SKN-1 inh	EP2 antag	EP2 mod	Rev-erbA mod	NR1D1 mod conf	others
COc1ccc(C(=O)Nc2nc(-c3ccc4c(c3)CCN4S(C)(=O)=O)cs2)cc1	x	x	x	7	-40	x	x
Cc1cc(N2CCN(c3ncccn3)CC2)nc2c(C)cccc12	x	-2	-12	x	x	35*	6
Cc1c(-c2ccc(F)cc2)nc(N)c(C#N)c1-c1cccs1	5	0	-22	8	9	78*	53*	RORg counter=3.2*
Cc1cc(C)c2nc(/N=C(\N)NC(=O)c3ccccc3)nc(C)c2c1	x	-2	-1	10	-11	56*	15
COc1ccc(OC)c2c1sc(=NC(=O)c1ccco1)n2C	5	1	5	11	-3	16	x
O=S(=O)(N1CCCCC1)N1CCN(CC(O)COc2ccc3cc(Br)ccc3c2)CC1 (stereo not drawn)	1	12*	-10	12	-39	100*	49*	RORg counter=i
Cc1ccc(S(=O)(=O)N(CC(=O)Nc2ccccc2-c2ccccc2)c2ccc(C)cc2C)cc1	6	-1	-2	2	17	-1	x
COc1ccc(Nc2nc(C)nc3c2nnn3Cc2ccccc2Cl)c(OC)c1	x	-1	4	x	x	21*	9
COc1ccccc1NC(=O)Cc1csc(NC(=O)c2ccc(F)cc2)n1	x	x	x	15	-65	x	x
COc1cccc(OC)c1C(=O)Nc1nc2ccc(S(C)(=O)=O)cc2s1	1	1	-3	20	-16	4	x
CCN(CC)S(=O)(=O)c1ccc(N2CCCC2)c(NS(=O)(=O)c2ccccc2)c1	4	-3	8	2	-12	-2	x
CCOC(=O)c1sc2nc(C)nc(Nc3ccc(OC)cc3)c2c1C	5	2	-4	5	-10	31*	13
O=C(NCc1ccccc1Cl)c1cccc2c1C(=O)c1ccc(-c3ccc(OC(F)(F)F)cc3)cc1S2(=O)=O	x	x	5	x	x	x	x
COc1ccccc1N(Cc1cc2ccccc2[nH]c1=O)C(=O)c1cc(OC)c(OC)c(OC)c1	x	x	x	6	-44	x	x
N#Cc1c(-c2ccccc2Cl)cc(-c2ccccc2)nc1Br	4	4	8	14	33	32*	22*
COc1ccc(CNC(=O)C(C)OC(=O)c2ccco2)cc1 (stereo not drawn)	x	x	x	11	7	x	x
COc1ccc(C#Cc2ccc(C3=CC(=O)CC(C)(C)C3=O)cc2)cc1	x	4	-15	x	x	153*	51*	RORg counter=>40
COc1ccc(N2CCN(c3ccc(N)cc3C#N)CC2)cc1	2	-4	20	8	-11	-2	x
CCC(C)NC(=O)C(NS(=O)(=O)c1cccc2nsnc12)c1ccccc1 (stereo not drawn)	0	0	5	x	20	0	x
O=C(Nc1ccc(C(O)CN2CCN(Cc3ccc4c(c3)OCO4)CC2)cc1)C1CC1 (stereo not drawn)	x	x	x	5	-29	x	x
COc1ccc(F)c(CN(CCCN2CCOCC2)Cc2cccnc2)c1	x	x	x	6	-2	x	x
CCOc1ccc(NC(=O)c2sc(NC(C)=O)c(C(=O)OC)c2C)cc1	2	3	-1	11	-5	31*	6
Cc1ccc(/C=N/NC(=O)c2cc3c(ccc4ccccc43)o2)o1	x	-1	-4	x	x	-2	x
CCOC(=O)c1sc(NC(=O)c2ccccc2F)c(C(N)=O)c1C	3	8	7	10	13	20*	13
CCCCCCSc1ccc(-c2nc3ccc(C)cn3c2NCCCC)cc1OC	x	2	8	x	x	16*	6
SMILES	RAM inhibit	PG9 binder	SKN-1 inh	EP2 antag	EP2 mod	Rev-erbA mod	NR1D1 mod conf	others
Cc1cc(C)cc(NC(=O)CSc2nnc(-c3ccoc3C)n2Cc2ccco2)c1	x	x	x	6	32	x	x
COc1ccc(NC(=O)c2oc3cc(C)c(C)cc3c2C)c(OC)c1	6	-1	2	13	29	21*	4
Cc1cc2nc3c(=O)n(CCc4ccccc4)c(=O)[nH]c3nc2cc1N	x	-6	-60	6	-42	38*	34*	RORg counter=2.1*
C=CCNc1nc(NCc2ccc(NC(C)=O)cc2)c2sc(-c3ccccc3)cc2n1	x	-1	1	x	x	65*	76*	RORg counter=>40
Nc1ccc2ccccc2c1N=Nc1ccccc1	x	-3	29	x	x	23*	27*
CN(CC(=O)Nc1ccc(F)c(F)c1F)C(=O)CCc1nc2sc3c(c2c(=O)[nH]1)CCCC3	x	0	25	x	x	19*	17
COc1cccc(C(=O)n2ccc3ccc(-c4ccc5ccn(Cc6ccccc6)c5c4)cc32)c1	x	x	x	x	x	24*	52*	RORg counter=6.8*
COc1ccc2c(C(O)CN3CCN(c4nc(C)cc(C)n4)CC3)c[nH]c2c1 (stereo not drawn)	x	x	x	5	-67	x	x
C=CCc1cccc(C2Nc3ccccc3C(=O)N2O)c1O (stereo not drawn)	1	0	-2	-1	-2	60*	32*	RORg counter=>40
CCCCOC(=O)c1cc(C)nc2ccc(Br)cc12	0	7	7	20	46	44*	33*	RORg counter=>40
COc1ccc(CCN2C(=O)c3ccccc3NC2c2cc(Cl)c(O)c(OC)c2)cc1 (stereo not drawn)	x	-3	-8	x	x	-7	x
CCCCNc1c(-c2ccc(SC3CCCCC3)c(OC)c2)nc2ccc(Cl)cn12	x	-2	6	x	x	20*	9
CCOc1cc(/C=C2\NC(=O)NC2=O)cc([N+](=O)[O-])c1O	x	-34	11	0	-5	19*	-2
CCCCN(C(=O)c1ccco1)c1nnc(-c2cc(OC)c(OC)c(OC)c2)s1	6	-2	2	7	1	99*	15
Cn1c(SCC(=O)c2ccc3c(c2)Cc2ccccc2-3)nnc1-c1ccccc1	1	2	-9	14	-41	62*	47*	RORg counter=7.5*
O=C1CN(C(=O)COC(=O)c2cccs2)c2ccccc2N1	x	2	2	x	x	-3	x
Cn1c(=O)c2c([nH]c(=S)n2Cc2cccc3ccccc23)n(C)c1=O	x	x	x	10	23	x	x
